PubChem BioAssay
Values joined by “and” are separate entries in the source; they are usually repeats but may differ in a detail not shown here. Equal entries are not always repeated. Some structures have more than one record in an assay (separate samples or runs), and their calls can disagree. Active and inactive are the calls of the source. Cut-off read from the data, not from the text of the source, unless noted: active = inhibition above about 80%; inactive = the rest.

Legend:
[1] = LFS_MB_P medulloblastoma growth inhibition, cell-based, chromothripsis tumors, cisplatin or BGB combos (AID 1671449); conditions: LFS_MB_P medulloblastoma cells;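 note: cells exposed for 96 hours; 0% = vehicle DMSO and 100% = killing by high DMSO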
[2] = HDN33 neuroblastoma growth inhibition, cell-based, chromothripsis tumors, cisplatin or BGB combos (AID 1671450); conditions: HDN33 neuroblastoma cells, stronger effect = higher value;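 note: cells exposed to compound for four days; 0% = vehicle DMSO and 100% = cell killing by high DMSO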
[3] = ICB984 medulloblastoma cell growth inhibition, synergistic combos for chromothripsis tumors, cisplatin or BGB combos (AID 1671451; call rule not given here;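 note: cells exposed for 96 hours before readout; 0% = vehicle DMSO and 100% = killing by high DMSO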); conditions: ICB984 medulloblastoma cells, drug combinations, stronger effect = higher value
[4] = LFS_MB_1R medulloblastoma cell growth inhibition, synergistic combos for chromothripsis tumors, cisplatin or BGB combos (AID 1671452); conditions: LFS_MB_1R medulloblastoma cells, stronger effect = higher value;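 note: cells exposed for 96 hours before readout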
[5] = HTB85 osteosarcoma cell growth inhibition, synergistic combos for chromothripsis tumors, BGB or cisplatin IC20 combos (AID 1671453); conditions: HTB85 osteosarcoma cells, drug combinations, stronger effect = higher value;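 note: cells exposed for 96 hours before readout; 0% = vehicle DMSO and 100% = high DMSO killing control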
[6] = CRL2098 osteosarcoma cell growth inhibition, synergistic combos for chromothripsis tumors, BGB or cisplatin IC20 combos (AID 1671454); conditions: CRL2098 osteosarcoma cells, drug combinations, stronger effect = higher value;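 note: cells exposed for 96 h before readout; 0% = vehicle DMSO and 100% = killing by high DMSO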
[7] = HD-MB03 medulloblastoma cell growth inhibition, synergistic combos for chromothripsis tumors, BGB or cisplatin IC20 combos (AID 1671455; in the data active = inhibition above about 83%;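 note: 0% = vehicle DMSO and 100% = high DMSO as cytotoxic control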); conditions: HD-MB03 medulloblastoma cells, stronger effect = higher value
[8] = UWB1.289 ovarian carcinoma cell growth inhibition, synergistic combos for chromothripsis tumors, BGB or cisplatin combos (AID 1671456); conditions: UWB1.289 ovarian carcinoma cells, stronger effect = higher value;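 note: cells exposed to compound for four days; 0% = vehicle DMSO and 100% = killing by high DMSO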
[9] = LFS_MB_2R medulloblastoma cell growth inhibition, synergistic combos for chromothripsis tumors, cisplatin combos (AID 1671457); conditions: LFS_MB_2R medulloblastoma cells, stronger effect = higher value;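 note: cells exposed to compound for four days before readout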
[10] = MDA-MB-436 breast carcinoma cell growth inhibition, synergistic combos for chromothripsis tumors, BGB or cisplatin combos (AID 1671458; call rule not given here;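 note: cells exposed for 96 hours; 0% = vehicle DMSO and 100% = killing by high DMSO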); conditions: MDA-MB-436 breast carcinoma growth inhibition, drug combinations, stronger effect = higher value
[11] = UWB1.289_BRCA1 ovarian cancer growth, cell-based, BGB or cisplatin combinations (AID 1671459); conditions: UWB1.289 BRCA1 ovarian carcinoma, drug combinations, stronger effect = higher value
[12] = human astrocyte viability loss, single and combined drugs, cytotoxicity control for chromothriptic childhood tumor combination screen, cell-based, BGB or cisplatin IC20 combos (AID 1671460); conditions: Human astrocytes, drug combinations, stronger effect = higher value;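 note: cells exposed to compounds for 96 hours before viability readout; 0% = vehicle and 100% = killing control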
[13] = growth inhibition of BT084 medulloblastoma cells, cell-based, ICGC_MB145, cisplatin and BGB IC40 combos (AID 1671461); conditions: drug combinations, stronger effect = higher value;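 note: cells exposed to drugs for 96 hours; 0% = vehicle DMSO and 100% = high DMSO full killing control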
[14] = growth inhibition of RCMB18 medulloblastoma cells, cell-based, cisplatin and BGB IC40 combos (AID 1671462); conditions: stronger effect = higher value;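 note: cells exposed to compound for four days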
[15] = growth inhibition of CRL1545 osteosarcoma cells, cell-based, cisplatin and BGB IC20 combos (AID 1671464); conditions: stronger effect = higher value;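 note: cells exposed to compound for 96 hours before readout; 0% = vehicle DMSO and 100% = high DMSO killing control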
[16] = measured here: combination with BGB IC40, at 0.05 µM
[17] = measured here: with BGB IC20 combination, at 0.5 µM
[18] = measured here: with cisplatin IC20 combination, at 0.5 µM
[19] = measured here: combination with cisplatin, at 0.5 µM
[20] = measured here: combination with cisplatin, at 5 µM

Question: Which results are given for CNCc1ccc(-c2cc(-c3nc(-c4ccc(S(=O)(=O)C(C)C)cc4)cnc3N)on2)cc1?
Answer: inhibition ([1]; at 0.5 µM, stronger effect = higher value): -32.1% (inactive) and 15.3% (inactive); inhibition ([1]; measured here: combination with BGB IC20, at 0.005 µM): 12.2% and -16.2%; inhibition ([1]; measured here: combination with BGB IC40, at 0.005 µM): 9.32% and -55%; inhibition [1, 16]: -2.44% and -42.7%; inhibition ([1]; measured here: combination with cisplatin, at 0.5 µM, stronger effect = higher value): -68.5% and 16.4%; inhibition ([1]; measured here: combination with cisplatin, at 5 µM, stronger effect = higher value): 96.1% and -3.93%; inhibition ([2]; BGB combo, at 5 µM): 99.9% and 91.5%; inhibition ([2]; at 0.5 µM): 81% (active) and 55% (inactive); inhibition ([2]; cisplatin combo, at 5 µM): 99.7% and 98.8%; inhibition [2, 17]: 74.7% and 52.8%; inhibition [2, 18]: 84.9% and 61.2%; inhibition ([2]; single agent, at 5 µM): 99.6% and 97.3%; inhibition ([3]; BGB IC20 combo, at 0.005 µM): 10% and -1.43%; inhibition ([3]; BGB IC40 combo, at 0.005 µM): 46.6% and 13%; inhibition ([3]; BGB IC40 combo, at 0.05 µM): 102%; inhibition ([3]; at 0.5 µM): -9.05% (inactive) and -13.1% (inactive); inhibition ([3]; cisplatin combo, at 0.05 µM): 102% and 103%; inhibition ([3]; cisplatin combo, at 0.5 µM): -4.28% and -29.4%; inhibition ([3]; cisplatin combo, at 5 µM): 0.208% and -7.66%; inhibition ([3]; measured here: 5 uM single agent, at 5 µM): 4.2% and -17.2%; inhibition ([4]; at 0.5 µM): -10.6% (inactive) and -30.6% (inactive); inhibition [4, 16]: -16.3% and -24.4%; inhibition [4, 19]: -6.99% and -51.5%; inhibition [4, 20]: 103% and 92%; inhibition ([5]; at 0.5 µM): 67.2% (inactive) and 53.2% (inactive); inhibition ([5]; measured here: with BGB IC20, at 0.5 µM): 67.9% and 66.3%; inhibition ([5]; measured here: with BGB IC20, at 5 µM): 99.8% and 98.3%; inhibition ([5]; measured here: with cisplatin IC20, at 0.5 µM): 78.5% and 60.7%; inhibition ([5]; measured here: with cisplatin IC20, at 5 µM): 99.8% and 88.8%; inhibition ([5]; single agent, at 5 µM): 99.8% and 79%; inhibition ([6]; at 0.5 µM): 45.2% (inactive) and 30% (inactive); inhibition ([6]; measured here: combination with BGB at IC20, at 0.5 µM): 27% and 27.5%; inhibition ([6]; measured here: combination with cisplatin at IC20, at 0.5 µM): 60.9% and 31.3%; inhibition ([7]; at 0.5 µM): 87.3% (active) and 58.6% (inactive); inhibition ([7]; measured here: combo with BGB at IC20, at 0.5 µM): 82.9% and 61.6%; inhibition ([7]; measured here: combo with cisplatin at IC20, at 0.5 µM): 96.2% and 87.4%; inhibition ([8]; at 0.5 µM): 83% (active) and 72.2% (inactive); inhibition ([8]; measured here: inhibition with BGB combination, at 0.05 µM): 7.96% and -9.18%; inhibition ([8]; measured here: inhibition with cisplatin combination, at 0.05 µM): 41.3% and 1.85%; inhibition ([9]; at 0.5 µM): 13.8% (inactive) and -20% (inactive); inhibition [9, 19]: 29.2% and -5.7%; inhibition [9, 20]: 104% and 53.6%; inhibition ([10]; at 0.5 µM): 55.5% (inactive) and 36% (inactive); inhibition ([10]; measured here: BGB combination, at 0.5 µM): 34.5% and 11.4%; inhibition ([10]; measured here: BGB combination, at 5 µM): 82.1% and 63.6%; inhibition ([10]; measured here: cisplatin combination, at 0.5 µM): 76.4% and 54%; inhibition ([10]; measured here: cisplatin combination, at 5 µM): 109% and 82.4%; inhibition ([11]; BGB combination, concentration series, at 5 µM): 101% and 97.7%; inhibition ([11]; at 0.5 µM): 90.3% (active) and 82.2% (active); inhibition ([11]; cisplatin combination, concentration series, at 5 µM): 84.8% and 106%; inhibition ([12]; at 0.5 µM): -32% (inactive) and -35.2% (inactive); inhibition ([12]; measured here: combo with BGB IC20, at 0.5 µM): -34.1% and -25.6%; inhibition ([12]; measured here: combo with cisplatin IC20, at 0.5 µM): -44.2% and -41.4%; inhibition ([13]; at 0.5 µM): 29.8% (inactive) and 12.8% (inactive); inhibition ([13]; cisplatin combination, at 0.5 µM): 27.7% and 16.2%; inhibition ([13]; cisplatin combination, at 5 µM): 109% and 105%; inhibition ([13]; measured here: BGB IC40 combination 0.05 uM, at 0.05 µM): -22.6% and -25.3%; inhibition ([13]; single agent, at 5 µM): 107% and 108%; inhibition ([14]; at 0.5 µM): 31.8% (inactive) and 0.94% (inactive); inhibition ([14]; cisplatin combo, at 5 µM): 104% and 103%; inhibition ([14]; measured here: BGB IC40 combination, at 0.05 µM): 11.9% and -20.4%; inhibition [14, 19]: 38.1% and -11.6%; inhibition ([14]; single agent, at 5 µM): 101%; inhibition ([15]; at 0.5 µM): 95% (active) and 91% (active); inhibition [15, 17]: 91.2% and 85.8%; inhibition [15, 18]: 96.8% and 93.6%; inhibition ([15]; single agent, at 0.05 µM): 35.3% and -10.3%; inhibition ([15]; single agent, at 5 µM): 99.8% and 99.5%
